Assay: probe aDKK1 binding to arrayed compounds – biochemical, biotinylated probe, 635/667 nm fluorescence, primary screen (AID 1099);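 note: score merges 667nm spot fluorescence with signal to noise across triplicate slides; reference of the scale not given here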
Settings: small-molecule microarray, higher = more signal

SMILES | composite z-score
CCOC(=O)C[C@H]1[C@H](OC(=O)c2ccccc2-c2ccccc2)[C@@H](NC(=O)c2ccccc2)c2cc(OCCCO)ccc2N1C(=O)Cc1ccc(OC)cc1 | -0.0327
C=CCC(OC(C)=O)[C@@H]1[C@@H](N(Cc2ccc(-c3cccc(C(F)(F)F)c3)o2)C(=O)c2cccc3ccccc23)c2cc(OCCCO)ccc2N1C(=O)c1ccc(-c2ccccc2)cc1 (stereo not given in full) | 0.0007
C[C@H]1ON(c2ccccc2)[C@@H](c2ccccc2)[C@@H]1C(=O)N1C(=O)OC[C@@H]1c1ccccc1 | -0.138
COCCOC(=O)N1C(=O)[C@@]2(c3cc(C#CCNC(N)=O)ccc31)[C@H](C(N)=O)[C@H]1C(=O)O[C@H](c3ccccc3)[C@H](c3ccccc3)N1[C@@H]2c1ccc(OCCO)cc1 | 0.0301
CCCC=C(CCC)[C@@H](NS(=O)(=O)c1cccc2cccnc12)c1ccc(C(=O)OC)cc1 | 2.53
CCOC(=O)C1=CC[C@@H](c2ccccc2)N(S(=O)(=O)c2ccc(C)cc2)[C@H]1C=C(C)C | 0.367
C#CCNS(=O)(=O)N(C)C | -0.0521
O=C1O[C@H](c2ccccc2)[C@H](c2ccccc2)N2[C@H]1[C@@H](C(=O)N1CCN(c3ncccn3)CC1)[C@]1(C(=O)Nc3ccc(C#CCCO)cc31)[C@H]2c1ccc(OCCO)cc1 | 0.115
COCCOC(=O)N1C(=O)[C@@]2(c3cc(C#CC4(O)CCCCCC4)ccc31)[C@H](C(=O)N1CCN(c3ncccn3)CC1)[C@H]1C(=O)O[C@H](c3ccccc3)[C@H](c3ccccc3)N1[C@@H]2c1ccc(O)cc1 | -0.127
Cc1cc(C)c(C(O)C2C=CC3C(=O)N(c4ccccc4)C(=O)C3N2Nc2ccc([N+](=O)[O-])cc2)c(C)c1 (stereo not given) | 0.74
Cc1ccc(S[C@]2(C(=O)O)CC(=O)N(C3CCCCC3)[C@@H]2c2ccc(CO)cc2)cc1 | -0.0047
CCOc1cc(C(O)C2C=CC3C(=O)NC(=O)C3N2Nc2ccccn2)ccc1O (stereo not given) | -0.0596
CC(=O)NCCCC[C@@H]1NC(=O)[C@@H]2C[C@H](C(=O)NCCCC[N+](C)(C)C)[C@H](c3cccc(OCCO)c3)N2C1=O | -0.11
COc1ccc([Si](C)(C)[C@@H]2[C@@H](CC(=O)N(CCO)Cc3ccccc3)O[C@]3(C(=O)N(Cc4ccc(N5CCOC5=O)cc4)c4ccccc43)[C@H]2C)cc1 | 0.232
COC(=O)[C@]1(Cc2ccccc2CN=[N+]=[N-])N=C(c2ccc(OCCCO)cc2)O[C@@H]1c1ccccc1CN=[N+]=[N-] | -0.188
CN(C)C(=O)[C@]1(Cc2ccccc2N=[N+]=[N-])N=C(c2ccc(OCCCO)cc2)O[C@@H]1c1ccccc1CN=[N+]=[N-] | 0.189
CC(C)(C)OC(=O)CC[C@@]1(C(=O)N2CCCCC2)N=C(c2ccc(OCCCO)cc2)O[C@@H]1c1ccccc1CN=[N+]=[N-] | 0.754
CCN(CC)c1ccc(N2CC=CC34O[C@@H]5/C=C\CCCOC(=O)C5[C@H]3C(=O)N(CCCCCO)[C@@H]4C2=O)cc1 (stereo not given in full) | 0.123

SMILES | composite z-score
[N-]=[N+]=Nc1ccccc1C[C@]1(C(=O)NCCN2CCOCC2)N=C(c2ccc(OCCCO)cc2)O[C@H]1c1ccccc1N=[N+]=[N-] | 0.63
COC(=O)[C@]1(Cc2ccccc2CN=[N+]=[N-])N=C(c2ccc(OCCCO)cc2)O[C@@H]1c1ccccc1 | -0.0032
COCCOC(=O)N1C(=O)[C@@]2(c3cc(C#Cc4ccc(OC)cc4)ccc31)[C@H](C(=O)N1CCc3cc(OC)c(OC)cc3C1)[C@H]1C(=O)O[C@H](c3ccccc3)[C@H](c3ccccc3)N1[C@@H]2c1ccc(O)cc1 | -0.0986
COCCOC(=O)N1C(=O)[C@@]2(c3cc(C#CCCO)ccc31)[C@H](C(=O)NC[C@H](O)c1ccccc1)[C@H]1C(=O)O[C@H](c3ccccc3)[C@H](c3ccccc3)N1[C@@H]2c1ccccc1OCCO | 0.437
COc1ccccc1CN1C(=O)c2ccccc2[C@@H](C(=O)NCC(C)C)[C@@H]1c1ccc(CO)cc1 | 0.543
C=CCN1C(=O)[C@@]2(O[C@@H](CCn3cc([C@H](O)c4ccccc4)nn3)[C@H]([Si](C)(C)c3ccc(OC)cc3)[C@H]2C)c2cc(NC(=O)c3ccc(OC)cc3)ccc21 | 0.041
O=C(O)[C@]1(CCS(=O)(=O)c2ccccc2)N=C(c2ccc(OCCCO)cc2)O[C@@H]1c1ccccc1 | 1.21
CN(C)CCCN1C(=O)[C@@]2(Cc3ccccc31)c1ccccc1C(=O)N(Cc1ccccc1)[C@H]2c1ccc(CO)cc1 | -0.152
COC(=O)C(CC#Cc1ccc2c(c1)[C@]1(C(=O)N2)[C@H](c2ccc(O)cc2)N2[C@H](c3ccccc3)[C@H](c3ccccc3)OC(=O)[C@H]2[C@@H]1C(N)=O)C(=O)OC | -0.207
O=C1C2C=CC(C(O)c3ccc(Br)cc3)N(Nc3ccccc3)C2C(=O)N1c1ccccc1 (stereo not given) | -0.0556
O=C(O)[C@@]1(Cc2ccccc2)COC(c2ccc(OCCCO)cc2)=N1 | 0.413
COC(=O)c1ccc(OC)c(/C=C\CC(CCc2ccccc2)OC(=O)c2ccncc2)c1 (stereo not given) | -0.264
COC(=O)[C@@]1(Cc2ccc(OC)cc2)[C@H]2c3cc(C(=O)N4CCCC4)n(CCc4ccc(O)c(OC)c4)c3C[C@H]2CN1C(=O)c1ccccc1 | 0.527
C[N+](C)(C)CCCC[C@@H]1NC(=O)[C@H]2C[C@@H](C(=O)NCCCCCCN)[C@@H](c3cccc(OCCO)c3)N2C1=O | 1.82
COC(=O)[C@]1(Cc2ccccc2N=[N+]=[N-])N=C(c2ccc(OCCCO)cc2)O[C@@H]1c1ccccc1 | 0.974
CC(C)N1C(=O)c2ccccc2[C@](C)(C(=O)O)[C@@H]1c1ccc(CO)cc1 | 0.326
COc1ccc(C(=O)Nc2ccc3c(c2)[C@]2(O[C@@H](CCO)[C@H]([Si](C)(C)c4ccc(OC)cc4)[C@H]2C)C(=O)N3Cc2ccccc2)cc1 | -0.0183

From PubChem BioAssay
